From PubChem BioAssay
Only some compounds are listed: those with a hit (about 3.7% of all), similar ones and a draw of the others.
Nrf2 ARE act – qHTS of Nrf2 Activators. AREc32 ARE-luciferase reporter (MCF7-derived line), luminescence, 24 h. Potency, µM (highest dose often 46.1 µM), actives largely listed as activators. actives 0.31% (n = 410,000). AID 624171, 2012; also: nearly all actives have a fitted effect of over 65% in size
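ARE-driven firefly luciferase activity in AREc32 cells measured after a 24 hr compound exposure at 37 deg C, using Steady-Glo reagent and a 30 min room-temperature hold.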
Nrf2 block – Nrf2 qHTS screen for inhibitors | A549 ARE-Fluc reporter, luciferase luminescence, 18-24 h | Potency, µM (highest dose often 46 µM), usual class: inhibitors | actives 2.1% (n = 360,000) | AID 504444, 2011; also: nearly all actives have a fitted effect of over 60% in size
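A549 ARE_Fluc cells (5000/well, 5% FBS OPTI-MEM) pre-incubated 2 h, then treated with compounds 18-24 h at 37C/5% CO2 in concentration-response. CellTiter-Fluor viability read first; BugLite luciferase luminescence after 15 min at room temperature gives Nrf2 activity.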
A549 viability – Nrf2 qHTS screen for inhibitors: counterscreen for cytotoxicity; A549 ARE-Fluc cells, CellTiter-Fluor viability, 18-24 h; Potency, µM (series often up to 46 µM), usual class: inhibitors; actives 0.16% (n = 390,000)
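A549 ARE_Fluc cells in 5% FBS OPTI-MEM were exposed to compounds in concentration-response for 18-24 h at 37 deg C. Viability was read by CellTiter-Fluor fluorescence (Ex 405/Em 525) after 30 min, before the luciferase read.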
TCR act – Activators of T cell receptors: qHTS campaign; 330,000 tested, under 10 active; Potency, µM (series often up to 9.22 µM), usual class: activators; primary human leukocytes, anti-CD3, IL-2 HTRF, 48 h; AID 504894, 2011
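Primary human leukocytes were stimulated with a-CD3 beads plus compounds for 48 hr without co-stimulation; secreted IL-2 was quantified by HTRF using a-IL-2-K (europium cryptate) and a-IL-2-d2, excited at 320nm with acceptor emission read at 665nm.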
miR-21 act – qHTS Assay for Modulators of miRNAs and/orActivators of miR-21. 340,000 tested, under 10 active. Potency, µM (top dose mostly 38.3 µM), most hits filed as activators. AID 2288, 2010. HeLa miR-21 FLuc reporter, luciferase, 48 h;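 also: miR-21 action dims this reporter so a rising signal means less miR-21 action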
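Using DMEM plus 10% FBS, HeLa miR-21-FLuc cells are incubated with test compounds (final up to about 40uM) for 48 hours; firefly luciferase signal is then imaged following reagent-mediated lysis.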
ClpP mod – qHTS Assay for Activators of ClpP; ATP-dependent Clp protease proteolytic subunit (Bacillus subtilis (strain 168)), P80244; purified B. subtilis ClpP, FRET peptide cleavage, 20 min; Potency, µM (doses to about 57.5 µM); actives 1.9% (n = 340,000); AID 651965, 2013; active = well fitted falling curve with a large enough effect; inconclusive = small, poorly fitted or top-dose-only effect; inactive = no such curve, though single readings can be large or run the other way; also: the source files actives as falling curves though it sought activators and does not explain the sign; nearly all actives have a fitted effect of over 65% in size
Target sequence (P80244 whole entry, looked up): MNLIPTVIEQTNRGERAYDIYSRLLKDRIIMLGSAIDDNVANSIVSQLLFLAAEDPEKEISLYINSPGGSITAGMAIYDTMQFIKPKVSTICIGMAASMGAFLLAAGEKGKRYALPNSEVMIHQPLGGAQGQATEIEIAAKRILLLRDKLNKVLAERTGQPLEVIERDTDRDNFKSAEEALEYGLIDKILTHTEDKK
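ClpP 10 microg/mL final, pH 8 Tris/KCl buffer with BSA, glycerol, Tween-20; compound pinned in; FRET-FV substrate; RT 20 min; Ex320/Em430; ΔFRET vs ADEP 5.8 microM, DMSO, no enzyme.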
ClpP inh valid – qHTS Assay for Activators of ClpP: Hit Validation of Inhibitors. shares compounds with ClpP mod. purified B. subtilis ClpP, FRET-FV substrate cleavage, 20 min. Potency, µM (titrated, usually from 57.5 µM), most hits filed as inhibitors. actives 40% (n = 470). AID 743245, 2014; also: nearly all actives have a fitted effect of over 70% in size
Hits are given with their value; – = inactive; ? = inconclusive; · = no result given; [ ] = another dose, or the depositor's remark. Unless noted, calls follow the shape of the dose curve; as a rule, active = well fitted curve in the direction sought with a large enough effect; inconclusive = small, poorly fitted or top-dose-only effect, or another doubt; inactive = no such curve, though single readings can be large; an effect the other way counts as inactive or inconclusive.

SMILES | Nrf2 ARE act | Nrf2 block | A549 viability | TCR act | miR-21 act | ClpP mod | ClpP inh valid
CC(C)COc1ccc(C(=O)Nc2cc(S(=O)(=O)N3CCOCC3)ccc2N2CCCC2)cc1 | – | – | – | – | · | – | –
CCC(Cc1ccccc1)NC(=O)c1cc(S(=O)(=O)N2CCCCC2)c[nH]1 (centres undefined) | – | – | – | – | – | – | ·
CCC1CCCCN1Cc1cn2c(-c3ccc(Br)cc3)nnc2s1 (centres undefined) | – | · | – | · | – | – | ·
CNc1ccc(Br)cc(C(=O)/C=C/c2ccc(OC)cc2OC)c1=O | ? | – | – | – | – | – | ·
CCOc1cc2[nH]c(=S)n(CCCCC(=O)NCc3ccco3)c(=O)c2cc1OCC | – | – | – | – | – | – | ·
COc1ccccc1NC(=O)Cc1nc(=O)[nH]c(=O)[nH]1 | – | · | · | · | · | – | ·
CCCCCc1cc(=O)oc2c(C(CCN3CCCC3)c3ccc(N(C)C)cc3)c(OC)cc(OC)c12 (centres undefined) | – | – | – | – | ? | – | –
CC1=C(C(=O)OCC2CCCCC2)C(c2cccc(O)c2)NC(=O)N1 (centres undefined) | · | · | · | · | – | · | ·
CCCN(CCC(=O)Nc1cc(OC)cc(OC)c1)CC1CC1 | – | · | – | – | – | – | –
CCN(CC)CCCNC(=O)c1oc2ccc(S(=O)(=O)N3CC(C)CC(C)C3)cc2c1C (centres undefined) | – | – | – | – | – | · | ·
COc1ccc(S(=O)(=O)N2CCC(CN3C(=O)c4cccc5cccc(c45)C3=O)CC2)cc1 | – | – | – | – | – | 10µM | 24µM
O=C(N[C@@H](Cc1ccccc1)C(=O)OCc1ccccc1)c1nc[nH]c1C(=O)N1CCNCC1 | – | – | – | – | · | – | ·
CN(C)CCOC1c2ccccc2CCc2ccc3ccccc3c21 (centres undefined) | – | – | ? | – | · | – | –
CCOc1cccc(CC(=O)Nc2ccc3nc(N4CCCCC4)cc(C)c3c2)c1OCC | – | · | ? | · | – | – | ·
O=C(CNC(=O)c1cccc(F)c1)NC1CC1 | – | – | – | – | · | 3.5µM | –
Cc1cc(Cl)ccc1Oc1nc(-c2ccc(F)cc2)ccc1C#N | – | – | – | – | – | – | ?
COc1ccc(NC(=O)c2nc[nH]c2C(=O)Nc2ccccc2C)cc1 | – | ? | ? | – | – | – | –
CCCN(CC(=O)Nc1ccccc1C)C(=O)c1ccc(-c2ccc(C(C)=O)cc2)o1 | – | – | – | – | · | 8.9µM | 19µM
O=C(/C(=N/N=C/c1ccc(O)c(O)c1)c1ccccc1)c1ccccc1 | – | – | – | – | – | – | ·
CCCOc1ccc(CC2C(=O)Nc3ccc(Br)cc32)cc1 (centres undefined) | – | – | – | · | ? | – | ·
CN(C)CCNc1ncnc2sc(-c3ccccc3)cc12 | – | – | – | – | – | – | ·
CCN(CC(=O)Nc1c(F)cccc1F)C(=O)Cc1csc(-c2ccc(OC)c(OC)c2)n1 | – | – | – | – | · | 3.2µM | 12µM
O=C(Nc1cccc(-c2cn3cccnc3n2)c1)c1ccc(Br)o1 | – | – | – | – | – | 3.5µM | 2.7µM
Fc1ccc(-c2cc3nc(-c4ccccc4)cc(N4CCOCC4)n3n2)cc1 | – | ? | – | – | – | 3.5µM | 34µM
CCc1ccc2[nH]c(C(=O)Nc3ccc(C)c(F)c3)cc2c1 | – | ? | – | – | – | – | –
SMILES | Nrf2 ARE act | Nrf2 block | A549 viability | TCR act | miR-21 act | ClpP mod | ClpP inh valid
CSc1nsc(SCC(=O)Nc2ccc(Br)cn2)n1 | – | · | – | – | – | – | –
FCCCOc1ccc(-c2nccc(-c3ccc(Cl)cc3)n2)cc1 | – | · | – | – | – | – | ·
CCOc1ccc(OCC)c(S(=O)(=O)n2cc(C)nc2CC)c1 | – | – | – | – | – | – | ·
CCc1cccc(Nc2nn3c(=O)c4ccccc4nc3s2)c1 | · | · | · | · | · | · | –
O=C(c1ccncc1)N1CCN(S(=O)(=O)c2cccc(Cl)c2)CC1 | – | – | – | – | · | 3.2µM | –
Cc1ccc2c(c1)c1c(c(=O)n(-c3ccccc3)c(=O)n1Cc1ccccc1C)n2C | – | – | – | · | – | ? | ·
Cc1ccc(OCC(=O)N(Cc2ccc(N(C)C)cc2)C2CCS(=O)(=O)C2)cc1 (centres undefined) | – | – | – | – | – | – | ·
Cc1ccc(-c2cc3nc(-c4ccccc4)cc(N4CCC5(CC4)OCCO5)n3n2)cc1 | – | · | – | – | – | 7.1µM | –
CCCC(=O)Nc1cc(-c2nc3ncccc3o2)ccc1C | – | – | – | – | – | 3.2µM | 24µM
COc1ccccc1NC(=O)c1ccc(COc2ccc3c(c2)CCC3)cc1 | – | – | – | – | – | – | –
CCN1CCN(c2cc(C)c3cc(NC(=S)N(C)Cc4ccccc4)ccc3n2)CC1 | – | – | – | – | – | – | –
O=C(Cc1ccccc1)Nc1ccc(-c2nnc(-c3ccco3)o2)cc1 | – | – | – | – | – | 8.9µM | –
COc1ccc(S(=O)(=O)N2CCCCC2)cc1NC(=O)CN(Cc1ccco1)Cc1ccco1 | – | – | – | – | · | – | ·
Cc1cccc(-c2cc3nc(C)cc(N4CC(C)CC(C)C4)n3n2)c1 (centres undefined) | – | · | – | – | – | 0.79µM | –
Cc1c(C(=O)N2CCN(c3ncccn3)CC2)oc2c(Cl)cccc12 | – | – | – | – | · | 3.2µM | –
Cc1cc(C)cc(NC(=O)Nc2nnc(N(C)C3CCCCC3)s2)c1 | – | – | – | · | – | – | ·
Clc1ccc(N2N=C(c3cccs3)CC2c2ccco2)cc1 (centres undefined) | – | · | ? | – | – | 3.5µM | 27µM
CCOc1ccccc1NC(=O)c1cc2ccccc2o1 | – | · | · | · | · | – | –
O=C(CCn1nnc2ccccc21)N1CCN(c2ccccc2)CC1 | – | ? | – | – | – | – | –
CCOc1ccc(C2CC(=O)c3c([nH]c(C(=O)OCC4CCCCC4)c3C)C2)cc1 (centres undefined) | – | – | – | · | – | – | ·
Cc1cc(C)c(C#N)c(N2CCN(c3ccc(F)cc3)CC2)n1 | –[9.22 µM] | – | – | – | – | · | ·
COCCCNC(=O)c1cnc2c(-c3ccc(F)cc3)c(C)nn2c1C | – | ? | – | · | – | – | ·
CCNc1ccc(C(=O)OCC(=O)N2CCCC2)cc1[N+](=O)[O-] | – | ? | – | – | – | – | –
COc1ccc(Nc2cc(C(=O)NC3CCCC3)c3ccccc3n2)cc1 | – | – | – | · | – | – | –
